Results published in PubChem BioAssay (Tox21).
Results filed as inconclusive are left out. Where a call stands in place of a potency, no number is given. Values without a mark were called inactive. Activity calls are given as the source filed them. Unless noted, the call rests on the fitted dose curve; in most records, active means well fitted curve in the direction sought with a large enough effect in the repeat runs; inconclusive means weak or mixed curves; inactive means no such curve, though single readings can be large; an effect the other way counts as inactive or inconclusive.

Key:
[1] = qHTS assay to identify small molecule antagonists of the peroxisome proliferator-activated receptor delta (PPARd) signaling pathway - cell viability counter screen (AID 743213); further: nearly all actives have a fitted effect of over 50% in size
Outline: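 Agonist-stimulated (L165041, 300 nM final) HEK293H PPARd UAS-bla cells are exposed to compounds for 17 h at 37 C, and ATP-based luminescence (CellTiter-Glo) from the same wells reports cytotoxicity.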

[2] = target: Peroxisome proliferator-activated receptor delta (Homo sapiens) (UniProt Q03181); assay: qHTS assay to identify small molecule antagonists of the peroxisome proliferator-activated receptor delta (PPARd) signaling pathway (AID 743215; active means well fitted inhibition curve with a large enough effect in the signal ratio in the repeat runs, not every such curve was filed as active; the % refers to the signal ratio; further: series mostly up to about 62 µM)
Outline: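 With L165041 present at 300 nM final, compounds were incubated 17 h at 37 C on PPARd UAS-bla HEK293H cells. A FRET-based beta-lactamase substrate was then applied for 2 h at room temperature and fluorescence intensity recorded.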

[3] = target: Bile acid receptor (Homo sapiens) (UniProt Q96RI1); assay: qHTS assay to identify small molecule antagonists of the farnesoid-X-receptor (FXR) signaling pathway (AID 743217; active means well fitted inhibition curve with a large enough effect in the signal ratio in the repeat runs, not every such curve was filed as active; the % refers to the signal ratio)
Outline: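 In this cell-based antagonist screen, inhibition of CDCA-driven (50 uM final) UAS-beta-lactamase expression in HEK 293T cells was measured by FRET fluorescence following 16 h compound exposure at 37 °C.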

[4] = qHTS assay to identify small molecule agonists of the farnesoid-X-receptor (FXR) signaling pathway - cell viability counter screen (AID 743218); further: nearly all actives have a fitted effect of over 45% in size
Outline: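 After 16 h at 37 C with test compounds, FXR-bla HEK 293T cells were given LiveBLAzer B/G substrate for 2 h at RT and then CellTiter-Glo; luminescence was taken after 30 min.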

[5] = target: Bile acid receptor (Homo sapiens) (UniProt Q96RI1); assay: qHTS assay to identify small molecule agonists of the farnesoid-X-receptor (FXR) signaling pathway (AID 743220; active means well fitted activation curve with a large enough effect in the signal ratio in the repeat runs, not every such curve was filed as active; the % refers to the signal ratio)
Outline: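 Beta-lactamase reporter under UAS control in GeneBLAzer FXR HEK 293T cells (5000/well) measured with LiveBLAzer FRET substrate after 2 h at room temperature. Compound exposure lasted 16 h at 37C.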

[6] = qHTS assay to identify small molecule antagonists of the farnesoid-X-receptor (FXR) signaling pathway - cell viability counter screen (AID 743221; active means well fitted cell-killing curve with a large enough effect in the repeat runs, not every such curve was filed as active; further: nearly all actives have a fitted effect of over 50% in size)
Outline: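 FXR-UAS-bla HEK 293T cells were treated with test compounds plus chenodeoxycholic acid (50 uM final) for 16 h at 37 C. Cell viability in the same wells was then read as CellTiter-Glo luminescence after 30 min at room temperature.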

[7] = target: Vitamin D3 receptor (Homo sapiens) (UniProt P11473); assay: qHTS assay to identify small molecule agonists of the vitamin D receptor (VDR) signaling pathway (AID 743222; calls by dose curve)
Outline: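 VDR-bla cells were seeded, left 4 h, treated with compounds in DMSO for 16 h, incubated 2 h at RT with B/G FRET substrate, and read for fluorescence.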

[8] = qHTS assay to identify small molecule agonists of the vitamin D receptor (VDR) signaling pathway - cell viability counter screen (AID 743224); further: series mostly up to about 63 µM; nearly all actives have a fitted effect of over 50% in size
Outline: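 Here cell health was gauged by luminescent ATP detection (CellTiter-Glo, 30 min RT) in VDR-bla cells that had been incubated with test compounds for 16 h at 37C and 5% CO2.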

[9] = qHTS assay to identify small molecule antagonists of the vitamin D receptor (VDR) signaling pathway - cell viability counter screen (AID 743225); further: nearly all actives have a fitted effect of over 50% in size
Outline: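 VDR-bla HEK 293T cells, 4 h pre-incubation at 37C, then compound plus 1-alpha,25-dihydroxyvitamin D3 (3 nM final) for 16 h. After the beta-lactamase FRET read, CellTiter-Glo was added to the same wells; luminescence after 30 min at room temperature.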

[10] = qHTS assay to identify small molecule agonists of the NFkB signaling pathway (AID 1159509; active means well fitted curve in the direction sought with a large enough effect in the signal ratio in the repeat runs, not every such curve was filed as active; the % refers to the signal ratio; further: series mostly up to about 61 µM)
Outline: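 NFkB-bla ME-180 cells with a beta-lactamase reporter under an NF-kB response element were plated overnight, treated with compounds in DMSO for 5 hr at 37 C, then loaded with FRET substrate for 1.5 hr at room temperature.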

[11] = qHTS assay to identify small molecule agonists of the NFkB signaling pathway - cell viability counter screen (AID 1159515; calls by dose curve; further: series mostly up to about 61 µM; nearly all actives have a fitted effect of over 55% in size)
Outline: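 5 hr compound treatment of NFkB-bla ME-180 cells (2,000/well, seeded overnight beforehand), followed by reporter substrate for 1.5 hr. CellTiter-Glo added afterward; luminescence after 30 min RT.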

[12] = qHTS assay to identify small molecule agonists of the endoplasmic reticulum stress response signaling pathway (AID 1159516; active means well fitted activation curve with a large enough effect in the signal ratio in the repeat runs, not every such curve was filed as active; the % refers to the signal ratio)
Outline: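 Reporter HeLa cells (ESRE-beta-lactamase) underwent 5 hr compound incubation at 37 C and 5% CO2 in quantitative HTS format. Detection followed 2 hr of FRET substrate loading at room temperature.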

[13] = qHTS assay to identify small molecule agonists of the endoplasmic reticulum stress response signaling pathway - cell viability counter screen (AID 1159517; calls by dose curve)
Outline: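 Counter-screen wells were identical to the reporter wells. Cells were plated at 1,500 per well and dosed for 5 hr, then read for luminescence 30 min after CellTiter-Glo addition.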

[14] = qHTS assay to identify small molecule antagonists of the retinoid-related orphan receptor gamma (ROR-gamma) signaling pathway - cell viability counter screen (AID 1159520); further: nearly all actives have a fitted effect of over 50% in size
Outline: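 Tet-on ROR gamma CHO cells were given compounds for 2 hr, then doxycycline hyclate at 1 uM final, and incubated 16 hr at 37 C. Viability was measured as ATP content by CellTiter-Glo luminescence.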

[15] = target: Nuclear receptor ROR-gamma (Homo sapiens) (UniProt P51449); assay: qHTS assay to identify small molecule antagonists of the retinoid-related orphan receptor gamma (ROR-gamma) signaling pathway (AID 1159521; further: nearly all actives have a fitted effect of over 50% in size; further: potency means the concentration at half of the fitted maximal effect)
Outline: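 Tet-on RORγ CHO cells carrying a ROR response element–luciferase reporter were pretreated with compounds for 2 h, then induced with 1 uM (final) doxycycline hyclate for 16 h at 37 C. Antagonism was read as decreased ONE-Glo luminescence.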

[16] = qHTS assay to identify small molecule agonists of the AP-1 signaling pathway - cell viability counter screen (AID 1159525; calls by dose curve; further: nearly all actives have a fitted effect of over 55% in size)
Outline: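 AP-1-bla ME-180 cells in Opti-MEM with 0.5% dialyzed FBS, compound exposure 5 h at 37 C in 15-point titration. Viability read in the same wells as ATP content by CellTiter-Glo luminescence, normalised to tetra-n-octylammonium bromide and DMSO controls.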

[17] = qHTS assay to identify small molecule agonists of the AP-1 signaling pathway (AID 1159526; calls by dose curve; further: potency means the concentration at half of the fitted maximal effect)
[18] = qHTS assay to identify small molecule agonists of the RXR signaling pathway - cell viability counter screen (AID 1159529)
Outline: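 RXR-alpha-UAS-bla HEK 293T cells in medium with 2% charcoal-stripped FBS were preincubated 5 hr, then exposed to compounds for 16 hr at 37 C. Viability was read as CellTiter-Glo luminescence after 30 min at room temperature.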

[19] = target: Vitamin D3 receptor (Homo sapiens) (UniProt P11473); assay: qHTS assay to identify small molecule antagonists of the vitamin D receptor (VDR) signaling pathway (AID 743223; active means well fitted inhibition curve with a large enough effect in the signal ratio in the repeat runs, not every such curve was filed as active; the % refers to the signal ratio)
Outline: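 VDR-bla cells were plated, incubated 4 h at 37C, then given compound and 1alpha,25-dihydroxyvitamin D3 (3 nM final). After 16 h at 37C, LiveBLAzer B/G FRET substrate was added for 2 h at room temperature and fluorescence read.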

Sequence of Vitamin D3 receptor (Homo sapiens) (P11473 whole entry, looked up): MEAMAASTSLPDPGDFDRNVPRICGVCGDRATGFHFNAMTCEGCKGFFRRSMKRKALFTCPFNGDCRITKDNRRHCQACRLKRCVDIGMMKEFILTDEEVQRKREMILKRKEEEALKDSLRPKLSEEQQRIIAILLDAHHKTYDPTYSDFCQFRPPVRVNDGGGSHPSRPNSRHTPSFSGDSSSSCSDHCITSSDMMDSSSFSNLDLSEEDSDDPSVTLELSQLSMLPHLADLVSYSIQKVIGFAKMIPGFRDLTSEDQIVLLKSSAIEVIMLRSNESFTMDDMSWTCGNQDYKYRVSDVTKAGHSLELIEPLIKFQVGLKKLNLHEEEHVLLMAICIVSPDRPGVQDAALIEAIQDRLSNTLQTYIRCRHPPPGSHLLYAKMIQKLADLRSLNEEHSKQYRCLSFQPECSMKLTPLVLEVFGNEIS
Sequence of Peroxisome proliferator-activated receptor delta (Homo sapiens) (Q03181 whole entry, looked up): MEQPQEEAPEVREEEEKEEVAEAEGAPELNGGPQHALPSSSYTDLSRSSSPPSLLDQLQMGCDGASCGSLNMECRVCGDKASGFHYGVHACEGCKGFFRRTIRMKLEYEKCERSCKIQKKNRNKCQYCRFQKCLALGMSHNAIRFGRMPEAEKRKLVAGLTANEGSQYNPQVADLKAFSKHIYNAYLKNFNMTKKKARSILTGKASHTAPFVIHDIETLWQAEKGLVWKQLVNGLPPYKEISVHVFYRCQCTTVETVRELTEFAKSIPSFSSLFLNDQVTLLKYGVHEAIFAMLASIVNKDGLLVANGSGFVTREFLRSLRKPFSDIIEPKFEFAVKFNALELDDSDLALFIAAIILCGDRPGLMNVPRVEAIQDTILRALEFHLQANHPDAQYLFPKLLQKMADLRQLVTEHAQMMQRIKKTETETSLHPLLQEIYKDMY
Sequence of Bile acid receptor (Homo sapiens) (Q96RI1 whole entry, looked up): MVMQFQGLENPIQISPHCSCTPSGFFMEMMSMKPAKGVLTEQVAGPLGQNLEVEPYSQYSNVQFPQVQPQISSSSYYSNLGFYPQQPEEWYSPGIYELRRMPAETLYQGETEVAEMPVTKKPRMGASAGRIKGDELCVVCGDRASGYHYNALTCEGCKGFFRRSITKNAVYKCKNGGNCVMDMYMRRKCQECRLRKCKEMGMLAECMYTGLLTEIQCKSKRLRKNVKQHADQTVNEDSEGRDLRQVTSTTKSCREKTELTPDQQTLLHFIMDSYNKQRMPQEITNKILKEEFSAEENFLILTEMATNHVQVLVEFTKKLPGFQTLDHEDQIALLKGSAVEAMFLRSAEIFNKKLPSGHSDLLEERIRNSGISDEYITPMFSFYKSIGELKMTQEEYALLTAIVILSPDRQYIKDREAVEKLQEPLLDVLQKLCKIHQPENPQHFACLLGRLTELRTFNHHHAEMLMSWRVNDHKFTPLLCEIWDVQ

Compound	Potency [1]	outcome [2]	outcome [3]	Potency [4]	outcome [5]	Potency [6]	outcome [7]	outcome [8]	outcome [9]	outcome [10]	outcome [11]	outcome [12]	outcome [13]	Potency [14]	Potency [15]	outcome [16]	Potency [17]	Potency [18]	outcome [19]
CC(=O)CC/C=C(\C)CC/C=C(\C)CC/C=C(\C)CCC=C(C)C	inactive	inactive	inactive	inactive	inactive	inactive	inactive	inactive	inactive	inactive	inactive	inactive	inactive	inactive	inactive	inactive	inactive	inactive	
CC(=O)Nc1cccc(N)c1	inactive	inactive		inactive	inactive		inactive			inactive	inactive	inactive	inactive	inactive	inactive	inactive	inactive	inactive	inactive
CCC(C)CCCC(C)(C)O (centres undefined)	inactive	inactive		inactive		inactive	inactive		inactive	inactive	inactive	inactive	inactive	inactive	inactive	inactive	inactive	inactive	
C[C@H]1C[C@H]2[C@@H]3CCC4=CC(=O)C=C[C@]4(C)[C@@]3(F)[C@@H](O)C[C@]2(C)[C@@]1(O)C(=O)COP(=O)(O)O	inactive	inactive		inactive		inactive	inactive	inactive	inactive	inactive	inactive	inactive	inactive	inactive	inactive	inactive	inactive	inactive	inactive
CC1=C(C)C(=O)C(C(CCCCCC(=O)O)c2ccccc2)=C(C)C1=O (centres undefined)	inactive	inactive	inactive	inactive	inactive		inactive	inactive	inactive	inactive	inactive	inactive	inactive	inactive	inactive	inactive	inactive	inactive	
Nc1ccc(C(=O)Oc2ccccc2)c(O)c1	inactive		inactive	inactive	inactive	inactive	inactive	inactive		inactive	inactive	inactive	inactive	inactive	inactive	inactive	inactive	inactive	inactive
CC(O)CN (centres undefined)	inactive			inactive		inactive		inactive	inactive	inactive	inactive	inactive	inactive	inactive	inactive	inactive	inactive	inactive	
CCc1ccc2c(c1)C(=O)c1ccccc1C2=O	inactive					inactive	inactive	inactive	inactive	inactive	inactive	inactive	inactive	inactive	inactive	inactive	inactive	inactive	
O=C(O)c1ccc(O)c(O)c1		inactive		inactive		inactive		inactive	inactive	inactive	inactive	inactive	inactive	inactive	inactive	inactive	inactive	inactive	
CC(=O)OCC(=O)[C@@]1(O)CC[C@H]2[C@@H]3CCC4=CC(=O)C=C[C@]4(C)[C@@]3(F)[C@@H](O)C[C@@]21C	inactive			inactive		inactive		inactive	inactive	inactive	inactive	inactive	inactive	inactive	inactive	inactive	inactive	inactive	
CCC[Si](OC)(OC)OC		inactive	inactive	inactive	inactive	inactive	inactive	inactive		inactive	inactive	inactive	inactive	inactive	inactive	inactive	inactive	inactive	
FC1(F)C(F)(F)C(F)(F)C2(F)C(F)(C1(F)F)C(F)(F)C(F)(F)C1(F)C(F)(F)C(F)(F)C(F)(F)C(F)(F)C12F (centres undefined)	inactive			inactive		inactive		inactive	inactive	inactive	inactive	inactive	inactive	inactive	inactive	inactive	inactive	inactive	
O=C(O)c1cc(C(=O)O)cc([N+](=O)[O-])c1	inactive			inactive		inactive	inactive	inactive	inactive	inactive	inactive	inactive	inactive	inactive	inactive	inactive	inactive	inactive	
CCc1ccc(C(=O)C(C)CN2CCCCC2)cc1 (centres undefined)	inactive	inactive				inactive		inactive	inactive	inactive	inactive	inactive	inactive	inactive	inactive	inactive	inactive	inactive	
CC(C(=O)O)c1ccc2c(c1)Cc1cccnc1O2 (centres undefined)	inactive	inactive		inactive			inactive	inactive		inactive	inactive	inactive	inactive	inactive	inactive	inactive	inactive	inactive	inactive
O=c1[nH][nH]c2ccccc12	inactive	inactive	inactive	inactive	inactive	inactive	inactive	inactive	inactive	inactive	inactive	inactive	inactive	inactive	15.6 µM (active)	inactive	49.9 µM (active)		inactive
CC(C)Oc1ccccc1O	inactive	inactive		inactive					inactive	inactive	inactive	inactive	inactive	inactive	inactive	inactive	inactive	inactive	
OCCCO	inactive	inactive		inactive			inactive	inactive		inactive	inactive	inactive	inactive	inactive	inactive	inactive	inactive	inactive	
